The full data set covers some 8,800 targets. This sample favours those with a hit. About 0.5% of all pairs of compound and target were hits.
What was measured:
Test in all cases: log2 fold change, soluble protein after heating vs DMSO (PISA); higher = thermal stabilisation; K562 lysate, 10 uM; active = over 0.2 and 3.5 SD of the protein, either way, in both replicates (recomputed)
[1] = compound: C=CC(=O)N1CCC[C@@H](n2nc(-c3ccc(Oc4ccccc4)cc3)c3c(N)ncnc32)C1 [ibrutinib]
How it was run: (§1)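 The values are log-two fold changes in thermal stability compared with solvent controls and come from duplicates. They were obtained by TMTpro 16plex LC-MS/MS, with channel sums equalised, on the supernatant after 21,000xg for 90 min. That supernatant came from crude K562 extract at 1 mg/mL protein treated with 10 μM compound for 30 min, heated for 3 min across 48°C-58°C, pooled and brought to 0.5% NP-40 at 4°C.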

[2] = compound: CC(=O)c1cnc2ccc(-c3cc(Cl)c(O)c(Cl)c3)nc2c1N[C@H]1CC[C@H](CN(C)C)CC1
How it was run: as §1

[3] = compound: CC(C)C1=C2N=C(C=C(N2N=C1)NCC3=CC=CC=C3)NCCCCCCN
How it was run: as §1

[4] = compound: CC1=C(C=C(C=C1)NC(=O)C2=CC(=CC=C2)C(C)(C)C#N)NC3=CC4=C(C=C3)N=CN(C4=O)C
How it was run: as §1

[5] = compound: CC1=CC=C(C=C1)SC2=C3C=C(SC3=CN=C2)C(=O)N
How it was run: as §1

[6] = compound: CC(C)(C)Cn1c(N)nc2ccc(-c3[nH]c(C(C)(C)C)nc3-c3ccc(F)cc3)nc21 [ralimetinib]
How it was run: as §1

[7] = compound: CC(C)(O)CC(=O)NCCn1ccc2ncnc(Nc3ccc(Oc4cccc(C(F)(F)F)c4)c(Cl)c3)c21
How it was run: as §1

[8] = compound: CC1=C(C(CC(=O)N1)C2=CC=C(C=C2)C(F)(F)F)C(=O)NC3=C(C=C4C(=C3)C=NN4)F
How it was run: as §1

[9] = compound: CC1=C(C2=C(C=C1)C(=O)C3=CC=CC=C3N2CCCN)C
How it was run: as §1

[10] = compound: CC1=C(C=C(C=C1)NC(=O)C2=CC(=CC=C2)N(C)C)NC(=O)C3=CC=C(C=C3)O
How it was run: as §1

Measured: log2 fold change

DPY19L3 (UniProt Q6ZPD9)
Chain of UniProt Q6ZPD9 (Q6ZPD9 whole entry, looked up): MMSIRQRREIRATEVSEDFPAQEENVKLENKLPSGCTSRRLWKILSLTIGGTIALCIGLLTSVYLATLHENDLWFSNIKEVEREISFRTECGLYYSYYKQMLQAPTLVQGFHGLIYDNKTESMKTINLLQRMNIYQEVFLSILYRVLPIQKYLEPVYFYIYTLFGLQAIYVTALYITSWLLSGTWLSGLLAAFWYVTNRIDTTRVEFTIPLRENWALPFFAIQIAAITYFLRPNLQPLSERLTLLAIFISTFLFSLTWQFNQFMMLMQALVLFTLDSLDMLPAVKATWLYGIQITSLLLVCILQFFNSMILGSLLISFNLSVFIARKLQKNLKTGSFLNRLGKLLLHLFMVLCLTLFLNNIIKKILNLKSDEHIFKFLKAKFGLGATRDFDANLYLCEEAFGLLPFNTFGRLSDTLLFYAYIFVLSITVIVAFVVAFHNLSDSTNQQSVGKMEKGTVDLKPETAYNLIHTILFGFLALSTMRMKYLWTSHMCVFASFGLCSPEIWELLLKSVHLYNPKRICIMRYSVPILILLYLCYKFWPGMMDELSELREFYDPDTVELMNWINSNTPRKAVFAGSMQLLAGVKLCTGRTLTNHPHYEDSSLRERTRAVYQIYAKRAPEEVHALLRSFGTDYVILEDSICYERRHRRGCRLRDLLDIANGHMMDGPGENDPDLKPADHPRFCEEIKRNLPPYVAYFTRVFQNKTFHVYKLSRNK
inactive: [1] -0.111 | [2] 0.012 | [3] -0.224 | [4] 0.047 | [5] -0.017

CINP isoform 3 (UniProt Q9BW66)
Chain of UniProt Q9BW66 (Q9BW66 whole entry, looked up): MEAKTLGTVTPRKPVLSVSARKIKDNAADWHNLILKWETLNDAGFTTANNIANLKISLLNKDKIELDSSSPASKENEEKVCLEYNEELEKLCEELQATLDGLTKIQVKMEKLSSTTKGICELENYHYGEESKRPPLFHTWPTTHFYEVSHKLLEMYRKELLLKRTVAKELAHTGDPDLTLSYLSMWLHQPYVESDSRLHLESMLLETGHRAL
inactive: [1] 0 | [2] -0.012 | [6] 0.047 | [7] -0.051 | [8] 0.072 | [9] -0.168 | [4] 0.039 | [10] 0.009 | [5] -0.005

DBF4 (UniProt Q9UBU7)
inactive: [1] -0.06 | [6] -0.048 | [7] -0.017 | [3] -0.01 | [8] -0.062 | [9] -0.058 | [4] -0.012 | [10] -0.042

COG5 isoform 2 (UniProt Q9UP83)
Chain of UniProt Q9UP83 (Q9UP83 whole entry, looked up): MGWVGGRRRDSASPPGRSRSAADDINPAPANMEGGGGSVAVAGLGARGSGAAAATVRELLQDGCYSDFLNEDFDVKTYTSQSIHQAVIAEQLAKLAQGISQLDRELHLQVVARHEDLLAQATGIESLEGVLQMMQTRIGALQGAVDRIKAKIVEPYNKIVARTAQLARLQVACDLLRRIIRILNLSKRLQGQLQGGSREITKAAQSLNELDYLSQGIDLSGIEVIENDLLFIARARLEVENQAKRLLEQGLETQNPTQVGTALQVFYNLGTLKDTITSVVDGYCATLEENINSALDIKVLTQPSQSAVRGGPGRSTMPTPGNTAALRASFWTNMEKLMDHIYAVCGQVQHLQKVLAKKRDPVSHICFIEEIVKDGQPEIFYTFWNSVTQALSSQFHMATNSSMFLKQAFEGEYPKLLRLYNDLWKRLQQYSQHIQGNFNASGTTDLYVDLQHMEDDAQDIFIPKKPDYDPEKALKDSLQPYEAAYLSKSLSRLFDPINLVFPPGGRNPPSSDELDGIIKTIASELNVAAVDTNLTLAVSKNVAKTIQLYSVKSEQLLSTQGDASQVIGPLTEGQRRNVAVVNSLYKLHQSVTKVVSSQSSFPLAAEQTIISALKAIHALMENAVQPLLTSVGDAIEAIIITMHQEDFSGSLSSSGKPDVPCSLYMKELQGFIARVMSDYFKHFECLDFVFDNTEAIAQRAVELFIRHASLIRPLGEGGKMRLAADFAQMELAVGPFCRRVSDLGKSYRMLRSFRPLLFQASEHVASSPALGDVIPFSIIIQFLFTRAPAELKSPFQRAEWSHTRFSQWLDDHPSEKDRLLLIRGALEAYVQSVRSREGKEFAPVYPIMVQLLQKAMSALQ
inactive: [1] 0.061 | [2] -0.036 | [6] 0.074 | [7] -0.027 | [3] 0.037 | [8] -0.005 | [9] 0.04 | [4] -0.016 | [10] 0.073 | [5] 0.052

CTNNBL1 (UniProt Q8WYA6)
Chain of UniProt Q8WYA6 (Q8WYA6 whole entry, looked up): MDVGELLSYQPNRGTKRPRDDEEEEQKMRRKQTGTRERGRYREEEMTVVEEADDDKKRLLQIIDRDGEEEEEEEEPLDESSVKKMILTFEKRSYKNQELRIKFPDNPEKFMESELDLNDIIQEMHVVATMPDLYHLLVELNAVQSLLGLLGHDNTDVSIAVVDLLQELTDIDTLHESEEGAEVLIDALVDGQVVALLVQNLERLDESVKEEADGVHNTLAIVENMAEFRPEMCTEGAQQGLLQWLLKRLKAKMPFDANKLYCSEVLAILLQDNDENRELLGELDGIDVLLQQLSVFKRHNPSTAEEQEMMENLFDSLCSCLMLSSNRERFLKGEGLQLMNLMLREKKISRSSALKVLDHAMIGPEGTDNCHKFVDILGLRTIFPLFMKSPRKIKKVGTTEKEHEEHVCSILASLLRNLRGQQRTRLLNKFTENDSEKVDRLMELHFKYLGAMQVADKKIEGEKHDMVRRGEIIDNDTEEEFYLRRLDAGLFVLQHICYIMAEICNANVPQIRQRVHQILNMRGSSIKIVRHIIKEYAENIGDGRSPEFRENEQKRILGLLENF
inactive: [1] 0 | [2] 0.047 | [6] -0.095 | [7] -0.169 | [3] 0.017 | [8] -0.051 | [9] -0.04 | [4] 0.015 | [10] 0.056 | [5] 0.01

COL6A3 (UniProt P12111)
active: [10] -0.54
inactive: [1] -0.087 | [6] 0.174 | [7] -0.132 | [3] 0.047 | [8] -0.066 | [9] -0.099 | [4] -0.021

CSRP2 (UniProt Q16527)
inactive: [1] 0.054 | [4] 0.271

CYP4V2 (UniProt Q6ZWL3)
Chain of UniProt Q6ZWL3 (Q6ZWL3 whole entry, looked up): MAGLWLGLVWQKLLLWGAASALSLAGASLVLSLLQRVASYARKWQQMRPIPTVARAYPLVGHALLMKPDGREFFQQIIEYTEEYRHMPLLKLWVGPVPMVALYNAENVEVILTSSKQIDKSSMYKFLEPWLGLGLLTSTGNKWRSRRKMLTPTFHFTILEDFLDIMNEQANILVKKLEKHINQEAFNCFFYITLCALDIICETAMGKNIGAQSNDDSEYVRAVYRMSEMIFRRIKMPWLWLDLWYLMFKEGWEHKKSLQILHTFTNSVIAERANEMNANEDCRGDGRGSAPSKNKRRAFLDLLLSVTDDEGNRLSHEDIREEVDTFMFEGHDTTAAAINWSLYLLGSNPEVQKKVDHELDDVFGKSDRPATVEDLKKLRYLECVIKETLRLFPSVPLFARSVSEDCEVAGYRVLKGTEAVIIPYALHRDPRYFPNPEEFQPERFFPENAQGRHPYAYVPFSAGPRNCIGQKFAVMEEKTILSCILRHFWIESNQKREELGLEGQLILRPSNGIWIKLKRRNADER
inactive: [1] 0.157 | [2] 0.129 | [6] 0.058 | [7] -0.095 | [3] -0.004 | [9] -0.022 | [4] 0.02 | [10] 0.015 | [5] 0.015

DCTN1 isoform 4 (UniProt Q14203)
inactive: [2] 0.089 | [6] 0.114 | [7] -0.076 | [3] 0.1 | [8] -0.074 | [9] -0.11 | [4] 0.044 | [10] 0.036 | [5] -0.029

DCP1A (UniProt Q9NPI6)
inactive: [1] 0 | [2] -0.016 | [6] 0.004 | [7] -0.042 | [3] 0.025 | [8] 0.013 | [9] -0.02 | [4] 0.046 | [10] 0.011 | [5] 0

CTNND1 isoform 3 (UniProt O60716)
inactive: [1] 0.01 | [2] 0.001 | [6] -0.058 | [7] -0.028 | [3] 0 | [8] 0.006 | [9] -0.036 | [4] -0.016 | [10] 0.032 | [5] -0.025

CSAD isoform 3 (UniProt Q9Y600)
Chain of UniProt Q9Y600 (Q9Y600 whole entry, looked up): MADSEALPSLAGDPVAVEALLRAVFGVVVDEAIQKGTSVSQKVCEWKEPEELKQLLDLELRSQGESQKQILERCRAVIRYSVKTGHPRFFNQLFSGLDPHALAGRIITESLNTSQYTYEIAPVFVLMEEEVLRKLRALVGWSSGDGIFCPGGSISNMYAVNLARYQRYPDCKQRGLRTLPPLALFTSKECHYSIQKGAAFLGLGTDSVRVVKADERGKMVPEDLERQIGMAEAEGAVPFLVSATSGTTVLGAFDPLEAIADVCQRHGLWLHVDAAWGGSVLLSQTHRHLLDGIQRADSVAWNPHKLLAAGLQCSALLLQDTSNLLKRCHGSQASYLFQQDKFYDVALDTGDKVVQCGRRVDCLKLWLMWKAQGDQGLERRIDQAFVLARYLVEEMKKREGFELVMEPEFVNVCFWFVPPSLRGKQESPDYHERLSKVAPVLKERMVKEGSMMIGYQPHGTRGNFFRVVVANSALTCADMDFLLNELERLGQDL
inactive: [1] -0.224 | [6] -0.019 | [7] -0.048 | [3] 0.041 | [4] -0.027 | [10] -0.033

DHRS3 (UniProt O75911)
inactive: [1] 0.064 | [2] -0.07 | [6] 0.048 | [7] -0.023 | [3] 0.034 | [8] -0.001 | [9] -0.069 | [4] -0.015 | [10] -0.046 | [5] 0.045

CSNK1E (UniProt P49674)
inactive: [1] 0.029 | [2] 0.287 | [6] 0.208 | [7] -0.026 | [3] -0.04 | [8] -0.012 | [9] -0.064 | [4] -0.049 | [10] -0.028 | [5] -0.039

CNOT4 isoform 9 (UniProt O95628)
inactive: [1] 0.052 | [2] -0.019 | [6] 0.043 | [7] -0.084 | [3] -0.003 | [9] 0.032 | [4] -0.138 | [10] -0.02 | [5] 0.013

DDR1 isoform 5 (UniProt Q08345)
Chain of UniProt Q08345 (Q08345 whole entry, looked up): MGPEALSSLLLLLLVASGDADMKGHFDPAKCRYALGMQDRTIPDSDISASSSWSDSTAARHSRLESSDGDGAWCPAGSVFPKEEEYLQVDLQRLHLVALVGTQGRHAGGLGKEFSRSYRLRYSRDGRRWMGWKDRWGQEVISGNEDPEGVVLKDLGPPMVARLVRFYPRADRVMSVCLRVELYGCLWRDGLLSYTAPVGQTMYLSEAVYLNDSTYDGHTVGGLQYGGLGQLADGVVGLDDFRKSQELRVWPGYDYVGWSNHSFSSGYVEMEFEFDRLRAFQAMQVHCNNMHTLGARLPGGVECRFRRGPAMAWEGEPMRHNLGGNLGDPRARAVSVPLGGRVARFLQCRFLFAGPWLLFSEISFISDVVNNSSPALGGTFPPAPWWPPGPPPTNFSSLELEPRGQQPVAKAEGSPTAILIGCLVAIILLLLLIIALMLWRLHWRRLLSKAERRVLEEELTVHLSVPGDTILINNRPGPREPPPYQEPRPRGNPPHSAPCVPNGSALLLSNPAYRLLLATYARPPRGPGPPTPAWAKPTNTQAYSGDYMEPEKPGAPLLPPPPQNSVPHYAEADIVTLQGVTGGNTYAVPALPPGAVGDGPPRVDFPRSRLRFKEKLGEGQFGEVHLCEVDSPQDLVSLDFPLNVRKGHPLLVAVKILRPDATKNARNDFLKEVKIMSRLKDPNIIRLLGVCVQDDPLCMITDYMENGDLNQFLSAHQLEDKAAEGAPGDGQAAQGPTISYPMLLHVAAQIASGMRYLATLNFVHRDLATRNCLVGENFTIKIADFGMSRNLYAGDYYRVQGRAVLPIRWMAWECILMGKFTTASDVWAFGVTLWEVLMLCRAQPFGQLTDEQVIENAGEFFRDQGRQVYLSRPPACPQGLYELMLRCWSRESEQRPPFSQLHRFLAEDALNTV
inactive: [1] 0 | [6] 0.205 | [7] 0.021 | [8] -0.117 | [9] -0.099 | [4] 0.38 | [10] 0.117

DAPK1 isoform 3 (UniProt P53355)
inactive: [2] 0.35 | [6] 0.041 | [7] 0 | [3] -0.077 | [8] 0.138 | [9] 0.017 | [4] -0.151 | [10] -0.026 | [5] -0.094

CRLS1 (UniProt Q9UJA2)
inactive: [1] -0.023 | [2] -0.008 | [6] 0.079 | [7] -0.027 | [3] -0.102 | [8] -0.049 | [4] 0.066 | [10] 0.058 | [5] 0.048

CLPTM1L (UniProt Q96KA5)
Chain of UniProt Q96KA5 (Q96KA5 whole entry, looked up): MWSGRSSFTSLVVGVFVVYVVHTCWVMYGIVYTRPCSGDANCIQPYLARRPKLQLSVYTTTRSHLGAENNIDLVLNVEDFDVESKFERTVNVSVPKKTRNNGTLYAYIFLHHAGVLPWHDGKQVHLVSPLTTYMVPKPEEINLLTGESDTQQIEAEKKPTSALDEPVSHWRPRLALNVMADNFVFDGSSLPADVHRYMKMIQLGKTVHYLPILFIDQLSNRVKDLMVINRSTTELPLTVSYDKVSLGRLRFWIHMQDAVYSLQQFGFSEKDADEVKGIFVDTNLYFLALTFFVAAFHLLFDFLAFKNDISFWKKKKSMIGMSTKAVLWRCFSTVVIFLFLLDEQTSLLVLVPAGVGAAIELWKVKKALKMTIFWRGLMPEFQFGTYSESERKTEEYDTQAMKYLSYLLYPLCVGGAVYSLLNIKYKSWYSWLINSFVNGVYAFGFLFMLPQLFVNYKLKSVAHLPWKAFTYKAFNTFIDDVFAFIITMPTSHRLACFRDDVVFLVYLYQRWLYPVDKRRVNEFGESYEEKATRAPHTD
inactive: [2] -0.011 | [6] 0.041 | [7] -0.041 | [3] 0.048 | [8] 0.058 | [9] 0.081 | [4] -0.024 | [10] 0.039 | [5] -0.005

COX7B (UniProt P24311)
Chain of UniProt P24311 (P24311 whole entry, looked up): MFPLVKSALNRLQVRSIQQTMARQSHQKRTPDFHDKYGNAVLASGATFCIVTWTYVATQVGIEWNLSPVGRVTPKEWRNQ
inactive: [2] -0.016 | [6] 0.014 | [7] -0.09 | [3] 0.008 | [8] -0.046 | [9] -0.144 | [4] 0.018 | [10] 0.039 | [5] 0.02

CLIP1, A0A3B3ITA2
inactive: [6] 0.156 | [7] -0.173 | [4] 0.019 | [10] -0.215

CLPB isoform 2 (UniProt Q9H078)
inactive: [2] -0.016 | [6] 0.002 | [7] -0.024 | [3] -0.006 | [8] 0.002 | [9] -0.054 | [4] -0.011 | [10] 0.025 | [5] 0.012

CLASP1 isoform 4 (UniProt Q7Z460)
inactive: [3] -0.124 | [8] -0.226

DAZAP1 (UniProt K7EQ02)
inactive: [8] 0.033

CLUH (UniProt O75153)
inactive: [2] 0.093 | [6] 0.008 | [7] -0.004 | [3] -0.044 | [8] -0.01 | [9] 0 | [4] -0.001 | [10] 0.006 | [5] 0.008
